Consider 108 sequences from PubChem BioAssay AID1508600 (Functional Genomics Laboratory (NCATS/FGL), 2020).

The whole screen tested about 53,000 sequences, of which about 3,700 (7%) were called active. The sample as a whole holds a higher share of actives than the screen did. Unmarked numbers belong to inactive results.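 How the source made its calls: active means gene knockdowns whose robust z-score for IL-1 alpha signal is at least 2 or at most -2, so actives lie on both sides; inactive means the rest.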

A short description of the experiment: Components of the Cytosolic LPS Sensing Pathway: Gene Identification via Genome-wide siRNA Screen.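 Further: robust z of the log signal after scaling to non-targeting control siRNA wells of the plate.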 Particulars: RAW264.7 macrophages, IL-1a HTRF, actives lie on both sides, screened at 100 nM (by protocol), cells primed 5 h with Pam3CSK4 first. The essentials:
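RAW264.7; siRNA 100 nM final, RNAiMAX, 48h 37 degrees C; Pam3CSK4 5 h; LipidA + TransIT-TKO 24 h; IL-1a HTRF; CellTiter-Glo viability; robust z vs negative-control median.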
On to GGACCUUAAGAGAUAUCAATT against Acsm4, for which the z-score is 2.9 (active).

Turning to GGCCAUCUUGAAUUUUUUATT against 2410002F23Rik, the z-score is 0.0652.

Consider GGAGAUCCUCAUUUGUGUGTT against Ftmt, for which the z-score was -1.99.

For GCCUGUUCGGUGUUCAACUTT against Etv3, the z-score is 0.808.

In the case of GGUCAAUGGAGUAGAUUUATT against Pard3, the z-score was 2.24 (active).

CCUGGGUUGGAUAAAACUUTT against 6030458C11Rik: the z-score is -0.0611.

On to GGCGGUGAUGGAAUGAACATT against Plod2, for which the z-score was 0.706.

On to GGGUUUCAAUGGCACAAUUTT against Kif3b, for which the z-score was 2.12 (active).

Take GGAGGCCAAAGGACUGAUCTT against Hectd4: the z-score was 1.56.

In the case of GGUGGUCUACAGAAAAUUCTT against Ncf1, the z-score is -0.908.

Consider GCUUAGUGACCAUCUCCGUTT against Epop, for which the z-score is 0.236.

On to GCUAGCAGAGAUACAAUGUTT against Rasal3, for which the z-score was 3 (active).

As to GGACCAGGUCCGUUGGAAUTT against Efna1, the z-score is 0.636.

For GGCUGUCUUACAAUGUAAUTT against Gabrb2, the z-score is -0.638.

For the sequence CCGUGAAAAUCAGUAAUUATT against Cacybp, the z-score is -0.546.

For GCCAGUCCUUCAAGUGUAUTT against Jak2, the z-score was 4.16 (active).

Consider GGAAGUCAAGCAAAAGUUUTT against Hsd17b7, for which the z-score was -0.516.

As for GGAUUUAGCUAAGAGAGGGTT against Zmat3, the z-score was -0.125.

Take CCAAGAUUAACCAUAACACTT against Mrpl50: the z-score is 0.017.

Consider CGUUAGCAUCAGGUCAAGUTT against Zfp251, for which the z-score is -0.323.

As to GCAAUCAUUUCUUCAUCUATT against Olfr148, the z-score is 0.255.

Turning to “GGUGUACUCUGUUCCCAUGTT against Psmb6”, the z-score is -1.54.

As to “GGCCAUCAUUGUCACCGUGTT against Adra2a”, the z-score was 0.955.

Regarding GGCUGUGGAAUGACACCAATT against Sars2, the z-score was -1.01.

In the case of GGACGAGAACAUCUUAAUCTT against Pim1, the z-score was 1.58.

For GCUCGUACAUCUAUGGCUATT against Psmb6, the z-score was -0.633.

As for GGCACAGUUCCUCAGUAUGTT against Hspbap1, the z-score is 1.76.

In the case of GGCAAUUACCCACCCUGUUTT against Mfsd6, the z-score was -2.57 (active).

Regarding GGAAAAAGAGUCCUUCAUGTT against Minar2, the z-score is 1.19.

With CCCAUGAUCUGGAAGAGACTT against Il1a, the z-score was -2.08 (active).

CCAAAUCCGGGAAAAAGAGTT against Armcx5: the z-score was -0.459.

For GGCCAAACAACUGGUGAAGTT against Nelfe, the z-score was -0.832.

On to GGCAGCAUUACACUGAAUCTT against Slc36a4, for which the z-score is 0.436.

In the case of GCAACAAAUUUGAAUCAGATT against Chic2, the z-score is -0.185.

With GGGCAACCUGUCACAUUAUTT against Spam1, the z-score is 1.16.

For GGUUAUGAAACUGAGAAAGTT against Mid2, the z-score is -0.0195.

Consider CGUGGGACCUGGUAUGUAATT against Slc22a12, for which the z-score is 2.79 (active).

As to GGUCCAGAUCAGUUGACAGTT against Srsf5, the z-score is 0.812.

In the case of GCUUCGGAAUCGGUUACCATT against Alg2, the z-score was -1.28.

On to GCAGGAGUAAGAAUGAAUGTT against Luzp1, for which the z-score is 0.999.

For CCCACGCUUAGCAAUAUCATT against Get3, the z-score was -1.49.

For the sequence GGCCUCCUAUAGACGGGAUTT against Vdac3, the z-score was 2.49 (active).

GGGAUAUCCCAGAACAAGATT against Vps37a: the z-score was 0.336.

CCAUAUGUAGCUAUGGUUATT against Cul2: the z-score was 0.741.

Consider CCACCACCAUCUAAAUAUATT against Ckap2l, for which the z-score is -1.62.

As for GGGACUCGGGCAGUAUUCATT against Tgm5, the z-score was -0.185.

On to GCUUCAUCGAACAAGUCGCTT against Pcbd1, for which the z-score was 0.715.

GGCCAAAAAAACAUACAAGTT against Zbtb21: the z-score was 4.91 (active).

With GGUGUUCUUGAAGUUUAUATT against Zfp157, the z-score was 0.579.

Consider CCUAGGGACAUUGGUUAUUTT against Sema4f, for which the z-score is 2.16 (active).

Regarding GGAAAUGGCCUCCAUGAGATT against Krt14, the z-score was 0.734.

In the case of CGGGAAGUAGUGCAACACCTT against Taldo1, the z-score is -0.902.

For GGAAUUGCACUUUUCCAAUTT against Phlda1, the z-score was 0.481.

In the case of GGUCCUUGCAUUUCAUCAATT against A630005I04Rik, the z-score is 1.6.

As for CCUCAAUCAAAAUGUAAGUTT against Atp6v0a2, the z-score was 0.456.

For the sequence GGAACAGAAAACCAUAUAATT against Snx29, the z-score was -2.54 (active).

For the sequence CCUUCCUGUCCAUGUACCUTT against Olfr412, the z-score was 0.879.

GGAUUUCAAAUGGAAACAATT against Vmn1r45: the z-score is -1.15.

As for CCCUAAUAGGUCAAUAAAGTT against Vmn1r71, the z-score was -0.0066.

Take GGAAGACAAUCGCUGCGUGTT against Tet3: the z-score is 0.927.

GGGAUUCAUACUACUUAACTT against Olfr304: the z-score was 1.32.

For the sequence CGGGACCUUGUUGAUAACUTT against Tmem130, the z-score is 0.811.

In the case of UCCUCCUGUCUUACGUACGTT against Prlhr, the z-score is 2.05 (active).

With GCUUGCUAAGAUUGAGUAUTT against Cerkl, the z-score is -0.928.

For GCUAGAGUAUGAGAACUUCTT against Cdc14b, the z-score was 0.233.

For the sequence GGAUCUCCCUCUAAAUAUUTT against Hsp90aa1, the z-score is -0.138.

Regarding CCUAGUUGAAAAUUGGGAATT against Fuca2, the z-score is 0.354.

As to GGGCACUGACAAACGUAUUTT against Olfr433, the z-score is -0.34.

For CCUAAAGAAAGGUUAAAGATT against Sfr1, the z-score is -0.763.

With GGCUGCUGAAGCAAAUAAGTT against Ankrd17, the z-score was 3.38 (active).

As for GCUAAUCGAAGUUGAAAUUTT against Soga3, the z-score was -0.316.

Consider GCAGUUGGCAGGCUAAAAATT against Mff, for which the z-score is 1.98.

Consider GGCUGAGGAGAUAACCAUATT against Nemp2, for which the z-score was -0.701.

For the sequence CCAGUUUGGUAAUCAUGAATT against Cyb561d2, the z-score was -0.244.

As to GGAGAGCUGUUUGACUACATT against Melk, the z-score is 1.45.

In the case of GCAAUAUGUGACAAACUUCTT against Ptpn22, the z-score was 2.06 (active).

Regarding CGGUCAUUUGAAGUAGGAATT against Pwwp3a, the z-score was 0.76.

For CCGUCAGUGAAUUCUUGAATT against Birc5, the z-score was 0.342.

GGAUCCCAUUAGAAAGAAATT against Cbx2: the z-score was 0.316.

Regarding GGAGUGCUGAUAAAAGAAGTT against Atp5mpl, the z-score was -0.952.

As to GGCGGUCUUUAAGAUGCUCTT against Ubl7, the z-score was 2.12 (active).

GGUUGAGUAGUUGAUUUUCTT against Hemgn: the z-score is 0.663.

Regarding GGGACAUAUCUGAAGCAAGTT against Rps26, the z-score was 0.896.

For GGAUCUGGUGACAAACGUATT against Cabyr, the z-score was 2.04 (active).

As to CCAUCAACCCAUCAUGUGCTT against Pitpnc1, the z-score was -1.25.

Take GGUAAGAGGAUCCAAGGUGTT against Fam131a: the z-score was 0.0909.

Take GGUACUAAAUCAAACAUCCTT against Angpt1: the z-score was 0.578.

As for GGUUCUUGUUUUUACCCGCTT against Fam187b, the z-score was 1.19.

For the sequence UGGCCUGAUCAUGAACAGUTT against S100a7a, the z-score is 1.21.

Regarding GGAAAUGAAGCAUCUGUAUTT against Txnip, the z-score was -2.3 (active).

Regarding GGUGUGUGGUGUUAAAAAATT against Mybph, the z-score is -0.81.

With UUAAGGAAAUGUUCUGUUCTT against Olfr426, the z-score was 0.797.

For the sequence GGAACAUCAUCAACCACUATT against Olfr911-ps1, the z-score was -1.53.

Take GGAGCAAAAUUCACAGUCUTT against Bcl7a: the z-score is -0.25.

Take GGUUCAUCUGUACAAAAUCTT against Zfp110: the z-score was 0.708.

Consider GCCAUGAAUCCUAUCCGCATT against Ephb3, for which the z-score was -0.967.

For GCUGGAGUGUCAGUCAUAUTT against Reg4, the z-score is 3.35 (active).

For GGGACAACACAUUAACUUATT against Uckl1, the z-score is 1.41.

In the case of GGAUCAACAGAGGUUGGCATT against Aldh1a7, the z-score is -2.03 (active).

GCGAGAGAUUCUUUCCCUGTT against Traf6: the z-score was -1.24.

As for CCGGAGUCAGUAUCCAGAATT against Ndufaf4, the z-score is -0.282.

As to GGUGCAAUCAGCUUUCCACTT against Olfr1336, the z-score is 2.26 (active).

As to GCUACAGGUCAAUGUCGUGTT against Tcte2, the z-score is -1.61.

GGAAGAAGCUGAGGAAAGCTT against Spata1: the z-score is 0.15.

As to GGAAGUUCCACCAUACCUCTT against Cypt4, the z-score is -2.5 (active).

GGCAAAUAUUUCCAAGUACTT against Cpq: the z-score was -1.57.

CCAAAAAGAGCGAUUACCCTT against Shc1: the z-score is 0.368.

In the case of CCUACCACAUGGAUGAGUATT against Accs, the z-score is 0.525.
